From the supplement of paper PMC6411743
± gives the standard deviation of the averaged measurements. Of roughly 5,400 targets only a part is listed; those with the largest changes were picked by preference.

Compound: Nc1nc2c(ncn2[C@@H]2O[C@H](COP(=O)(O)OP(=O)(O)OP(=O)(O)O)[C@@H](O)[C@H]2O)c(=O)[nH]1 [guanosine triphosphate]
Test: NP40-soluble protein abundance relative to vehicle (solubility fold change) (ratio); higher = more soluble protein in presence of GTP
Method in brief: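 Values are fold changes against the detergent-processed vehicle, based on vsn-normalised intensities. Jurkat crude lysate was treated at eight concentrations from 0.1 to 10 mM (10 min at room temperature, then 3 min at 37 °C), solubilised with 0.8% NP40 and benzonase, ultracentrifuged and analysed by TMT-labelled LC-MS/MS over three independent experiments.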

Chain of UniProt Q13428 (Q13428 whole entry): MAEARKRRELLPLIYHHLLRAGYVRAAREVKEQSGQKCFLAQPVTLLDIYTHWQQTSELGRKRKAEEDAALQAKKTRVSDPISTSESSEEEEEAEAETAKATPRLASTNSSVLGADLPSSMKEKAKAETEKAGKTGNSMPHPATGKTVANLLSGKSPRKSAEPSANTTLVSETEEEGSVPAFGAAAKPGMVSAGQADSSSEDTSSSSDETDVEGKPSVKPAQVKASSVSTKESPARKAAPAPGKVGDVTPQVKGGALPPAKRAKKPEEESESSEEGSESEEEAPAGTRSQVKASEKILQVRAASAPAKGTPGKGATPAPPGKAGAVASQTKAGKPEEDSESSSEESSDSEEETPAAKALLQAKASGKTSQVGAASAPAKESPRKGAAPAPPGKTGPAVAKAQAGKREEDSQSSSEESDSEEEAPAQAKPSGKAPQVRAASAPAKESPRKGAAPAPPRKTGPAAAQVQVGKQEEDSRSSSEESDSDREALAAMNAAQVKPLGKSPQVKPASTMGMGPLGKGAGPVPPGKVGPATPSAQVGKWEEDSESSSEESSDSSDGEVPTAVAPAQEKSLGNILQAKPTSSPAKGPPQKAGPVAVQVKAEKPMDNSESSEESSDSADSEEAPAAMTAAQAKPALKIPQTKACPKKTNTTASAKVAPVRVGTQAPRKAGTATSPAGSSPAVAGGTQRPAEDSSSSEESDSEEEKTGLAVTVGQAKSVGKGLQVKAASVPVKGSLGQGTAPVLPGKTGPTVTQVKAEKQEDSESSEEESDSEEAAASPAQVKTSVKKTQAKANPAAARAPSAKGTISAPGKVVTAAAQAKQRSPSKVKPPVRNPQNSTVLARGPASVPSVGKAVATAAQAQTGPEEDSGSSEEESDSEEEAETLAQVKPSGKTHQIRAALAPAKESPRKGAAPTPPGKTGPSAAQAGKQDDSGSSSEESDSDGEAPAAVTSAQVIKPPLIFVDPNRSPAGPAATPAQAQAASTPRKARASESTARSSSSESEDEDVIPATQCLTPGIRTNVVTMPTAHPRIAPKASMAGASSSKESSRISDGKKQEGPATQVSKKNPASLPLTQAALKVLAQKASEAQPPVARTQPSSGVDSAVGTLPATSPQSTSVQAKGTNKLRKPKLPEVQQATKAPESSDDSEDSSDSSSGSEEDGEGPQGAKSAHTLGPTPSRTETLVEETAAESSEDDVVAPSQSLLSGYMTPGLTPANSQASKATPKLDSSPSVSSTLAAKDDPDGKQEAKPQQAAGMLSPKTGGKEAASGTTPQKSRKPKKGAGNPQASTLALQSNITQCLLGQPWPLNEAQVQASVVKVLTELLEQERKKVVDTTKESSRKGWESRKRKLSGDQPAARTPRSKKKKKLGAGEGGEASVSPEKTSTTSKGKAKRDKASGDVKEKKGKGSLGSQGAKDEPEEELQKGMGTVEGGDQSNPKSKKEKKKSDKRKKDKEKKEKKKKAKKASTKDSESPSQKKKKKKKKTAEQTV
Chain of UniProt Q8WUF8 (Q8WUF8 whole entry): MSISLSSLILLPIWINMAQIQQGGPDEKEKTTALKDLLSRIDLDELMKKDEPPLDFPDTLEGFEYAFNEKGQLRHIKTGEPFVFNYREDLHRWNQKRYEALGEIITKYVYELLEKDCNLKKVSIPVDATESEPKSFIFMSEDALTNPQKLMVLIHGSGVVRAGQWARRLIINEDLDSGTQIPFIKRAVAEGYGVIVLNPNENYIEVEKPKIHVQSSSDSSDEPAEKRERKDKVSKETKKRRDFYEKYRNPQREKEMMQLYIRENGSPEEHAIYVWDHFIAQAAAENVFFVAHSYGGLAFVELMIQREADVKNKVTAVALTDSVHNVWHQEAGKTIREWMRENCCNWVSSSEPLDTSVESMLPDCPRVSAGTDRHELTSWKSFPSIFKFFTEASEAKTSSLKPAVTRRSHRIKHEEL
Chain of UniProt Q5SRE5 (Q5SRE5 whole entry): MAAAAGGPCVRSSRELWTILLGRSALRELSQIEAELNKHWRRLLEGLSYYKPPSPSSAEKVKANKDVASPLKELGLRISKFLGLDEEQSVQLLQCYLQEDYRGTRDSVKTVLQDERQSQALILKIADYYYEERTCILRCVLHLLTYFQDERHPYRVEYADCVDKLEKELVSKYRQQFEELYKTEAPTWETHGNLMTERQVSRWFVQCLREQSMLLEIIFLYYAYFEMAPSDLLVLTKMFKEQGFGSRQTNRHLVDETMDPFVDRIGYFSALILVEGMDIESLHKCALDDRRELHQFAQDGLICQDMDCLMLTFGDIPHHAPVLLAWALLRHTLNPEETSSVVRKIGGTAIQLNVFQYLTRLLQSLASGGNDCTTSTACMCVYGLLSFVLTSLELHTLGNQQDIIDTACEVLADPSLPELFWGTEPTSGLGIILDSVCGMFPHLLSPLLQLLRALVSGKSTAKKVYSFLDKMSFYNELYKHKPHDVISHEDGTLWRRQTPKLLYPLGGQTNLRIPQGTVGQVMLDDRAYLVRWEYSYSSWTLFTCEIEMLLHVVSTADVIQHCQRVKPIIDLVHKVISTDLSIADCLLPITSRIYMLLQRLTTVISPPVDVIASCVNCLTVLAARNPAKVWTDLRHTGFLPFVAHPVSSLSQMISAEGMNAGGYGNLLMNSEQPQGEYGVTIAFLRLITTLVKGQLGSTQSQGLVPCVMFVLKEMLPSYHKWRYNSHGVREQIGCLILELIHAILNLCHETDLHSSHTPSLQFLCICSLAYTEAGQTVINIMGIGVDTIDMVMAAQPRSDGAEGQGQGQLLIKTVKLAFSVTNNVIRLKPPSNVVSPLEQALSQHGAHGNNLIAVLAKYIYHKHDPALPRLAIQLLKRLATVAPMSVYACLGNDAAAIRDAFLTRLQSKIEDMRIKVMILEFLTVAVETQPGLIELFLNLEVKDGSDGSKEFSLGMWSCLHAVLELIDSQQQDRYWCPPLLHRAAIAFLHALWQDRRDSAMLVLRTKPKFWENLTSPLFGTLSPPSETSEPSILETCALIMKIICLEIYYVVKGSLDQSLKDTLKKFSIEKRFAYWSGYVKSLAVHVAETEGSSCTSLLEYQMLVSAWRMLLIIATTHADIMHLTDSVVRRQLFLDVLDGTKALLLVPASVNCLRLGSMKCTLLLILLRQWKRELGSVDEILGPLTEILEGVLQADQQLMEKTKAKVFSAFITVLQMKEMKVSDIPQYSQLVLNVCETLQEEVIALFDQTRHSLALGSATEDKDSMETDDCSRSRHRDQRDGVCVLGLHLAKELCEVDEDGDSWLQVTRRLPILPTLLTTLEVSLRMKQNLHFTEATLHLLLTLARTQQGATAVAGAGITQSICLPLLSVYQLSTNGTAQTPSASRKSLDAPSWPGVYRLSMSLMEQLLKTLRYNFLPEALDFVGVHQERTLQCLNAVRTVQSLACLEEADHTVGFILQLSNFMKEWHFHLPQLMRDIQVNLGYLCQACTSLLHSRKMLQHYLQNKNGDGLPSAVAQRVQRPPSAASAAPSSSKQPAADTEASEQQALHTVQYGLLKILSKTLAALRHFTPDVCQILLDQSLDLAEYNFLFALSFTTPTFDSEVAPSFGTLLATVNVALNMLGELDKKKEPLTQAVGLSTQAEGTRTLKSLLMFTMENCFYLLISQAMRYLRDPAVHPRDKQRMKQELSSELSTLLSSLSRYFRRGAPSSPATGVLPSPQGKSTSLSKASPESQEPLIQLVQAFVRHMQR
Chain of UniProt Q86U90 (Q86U90 whole entry): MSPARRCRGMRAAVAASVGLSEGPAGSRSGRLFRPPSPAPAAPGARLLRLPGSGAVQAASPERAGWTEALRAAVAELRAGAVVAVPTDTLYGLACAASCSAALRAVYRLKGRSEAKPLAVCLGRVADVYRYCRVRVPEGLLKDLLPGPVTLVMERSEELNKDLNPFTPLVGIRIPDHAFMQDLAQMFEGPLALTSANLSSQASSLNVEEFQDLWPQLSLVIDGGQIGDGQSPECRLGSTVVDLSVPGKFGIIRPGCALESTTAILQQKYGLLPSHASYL
Chain of UniProt P60228 (P60228 whole entry): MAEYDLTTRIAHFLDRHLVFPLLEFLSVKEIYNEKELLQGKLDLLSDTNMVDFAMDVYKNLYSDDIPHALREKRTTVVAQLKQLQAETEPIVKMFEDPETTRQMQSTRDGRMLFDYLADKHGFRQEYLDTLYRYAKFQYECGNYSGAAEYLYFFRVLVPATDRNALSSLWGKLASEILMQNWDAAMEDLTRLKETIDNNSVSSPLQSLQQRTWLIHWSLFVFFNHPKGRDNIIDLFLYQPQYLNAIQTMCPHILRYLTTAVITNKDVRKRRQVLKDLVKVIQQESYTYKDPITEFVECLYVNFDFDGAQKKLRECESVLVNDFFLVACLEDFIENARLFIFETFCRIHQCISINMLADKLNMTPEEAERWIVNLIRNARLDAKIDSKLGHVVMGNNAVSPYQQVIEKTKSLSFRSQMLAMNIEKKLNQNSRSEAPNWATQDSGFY
Chain of UniProt Q2TB10 (Q2TB10 whole entry, one chain of several): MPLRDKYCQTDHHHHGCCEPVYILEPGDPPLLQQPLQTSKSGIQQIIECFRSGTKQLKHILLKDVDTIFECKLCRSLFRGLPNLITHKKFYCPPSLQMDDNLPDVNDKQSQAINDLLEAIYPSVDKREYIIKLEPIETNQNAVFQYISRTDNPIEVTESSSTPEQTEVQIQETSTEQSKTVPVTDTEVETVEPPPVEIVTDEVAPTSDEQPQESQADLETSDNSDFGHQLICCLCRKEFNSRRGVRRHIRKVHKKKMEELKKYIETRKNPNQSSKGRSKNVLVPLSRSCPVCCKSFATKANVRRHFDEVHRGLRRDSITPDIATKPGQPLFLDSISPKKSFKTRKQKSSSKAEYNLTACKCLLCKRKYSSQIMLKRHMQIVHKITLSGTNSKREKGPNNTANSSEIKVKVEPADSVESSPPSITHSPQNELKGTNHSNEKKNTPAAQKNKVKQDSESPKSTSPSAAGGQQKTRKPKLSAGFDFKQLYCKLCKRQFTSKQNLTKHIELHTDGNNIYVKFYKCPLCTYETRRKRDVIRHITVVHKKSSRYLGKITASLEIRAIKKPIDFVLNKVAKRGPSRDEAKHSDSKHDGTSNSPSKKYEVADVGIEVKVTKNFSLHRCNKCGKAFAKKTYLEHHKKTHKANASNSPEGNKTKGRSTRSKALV

Target	NP40-soluble protein abundance (concentration: 0.1mM)	NP40-soluble protein abundance (concentration: 0.5mM)	NP40-soluble protein abundance (concentration: 1mM)	NP40-soluble protein abundance (concentration: 2mM)	NP40-soluble protein abundance (concentration: 4mM)	NP40-soluble protein abundance (concentration: 6mM)	NP40-soluble protein abundance (concentration: 8mM)	NP40-soluble protein abundance (concentration: 10mM)
UniProt Q02447-3	0.995 ± 0.021	1 ± 0.078	1.01 ± 0.033	0.984 ± 0.067	0.983 ± 0.049	1.01 ± 0.084	1.08 ± 0.055	1.05 ± 0.016
UniProt Q8WUF8|Q8WUF8-3	1.03 ± 0.14	1.03 ± 0.051	0.978 ± 0.14	1 ± 0.044	0.966 ± 0.028	1.01 ± 0.014	0.959 ± 0.021	0.99 ± 0.023
RDH11 (UniProt Q8TC12)	1 ± 0.014	0.985 ± 0.024	0.911 ± 0.034	0.895 ± 0.051	0.867 ± 0.048	0.88 ± 0.015	0.824 ± 0.084	0.782 ± 0.082
THOC5 (UniProt Q13769)	1.18 ± 0.0098	1.35 ± 0.093	1.5 ± 0.18	1.83 ± 0.36	2.21 ± 0.56	2.3 ± 0.66	2.45 ± 0.77	2.37 ± 0.74
UniProt Q13303-2	1.05 ± 0.045	1.06 ± 0.11	0.954 ± 0.086	1 ± 0.14	0.984 ± 0.11	0.973 ± 0.14	0.898 ± 0.024	0.904 ± 0.043
UniProt Q16864|Q16864-2	0.906 ± 0.02	0.931 ± 0.05	1.032 ± 0.01	1.04 ± 0.067	0.999 ± 0.061	1.02 ± 0.034	0.992 ± 0.073	1.02 ± 0.027
UniProt P60228	1.09 ± 0.046	1.08 ± 0.061	1.05 ± 0.098	1.14 ± 0.17	1.32 ± 0.27	1.44 ± 0.33	1.58 ± 0.3	1.75 ± 0.38
UniProt Q13428|Q13428-3|Q13428-4|Q13428-7	0.975 ± 0.096	1.01 ± 0.085	1.09 ± 0.12	1.09 ± 0.15	1.11 ± 0.16	1.13 ± 0.14	1.17 ± 0.17	1.23 ± 0.23
ITPK1 (UniProt Q13572)	0.997 ± 0.085	0.965 ± 0.064	0.904 ± 0.095	0.981 ± 0.077	0.981 ± 0.15	0.943 ± 0.18	0.924 ± 0.13	0.953 ± 0.09
UniProt Q86V48|Q86V48-2|Q86V48-3	0.953 ± 0.056	0.967 ± 0.042	1.01 ± 0.051	0.99 ± 0.097	1.03 ± 0.088	1.08 ± 0.081	1.17 ± 0.1	1.2 ± 0.11
EDC4 (UniProt Q6P2E9)	0.984 ± 0.029	1 ± 0.037	1.01 ± 0.045	1.01 ± 0.029	1.01 ± 0.039	1.02 ± 0.032	1.02 ± 0.057	1.04 ± 0.046
UniProt Q5SRE5|Q5SRE5-2	1.17 ± 0.11	1.13 ± 0.051	1.03 ± 0.13	1.01 ± 0.13	1.13 ± 0.024	1.11 ± 0.088	1.03 ± 0.029	1.08 ± 0.046
EIF3I (UniProt Q13347)	1.02 ± 0.04	1.03 ± 0.091	0.993 ± 0.089	1.04 ± 0.15	1.13 ± 0.19	1.26 ± 0.26	1.32 ± 0.23	1.4 ± 0.29
UniProt Q6UXH1|Q6UXH1-4|Q6UXH1-5|Q6UXH1-6	0.968 ± 0.018	0.941 ± 0.046	1.03 ± 0.09	0.959 ± 0.093	0.935 ± 0.096	0.959 ± 0.12	0.95 ± 0.061	0.956 ± 0.088
TBL3 (UniProt Q12788)	1.18 ± 0.1	1.16 ± 0.14	1.11 ± 0.058	1.36 ± 0.15	1.59 ± 0.19	1.65 ± 0.17	1.72 ± 0.21	1.7 ± 0.26
GALNT2 (UniProt Q10471)	1.02 ± 0.025	0.97 ± 0.021	0.9568 ± 0.0034	0.917 ± 0.014	0.928 ± 0.022	0.901 ± 0.012	0.927 ± 0.046	0.861 ± 0.052
UniProt P62995|P62995-3	1.08 ± 0.077	1.36 ± 0.24	1.64 ± 0.54	1.73 ± 0.47	1.61 ± 0.64	1.54 ± 0.58	1.54 ± 0.62	1.41 ± 0.64
UniProt Q2TB10|A0A087WXB4	1.04 ± 0.1	1.15 ± 0.14	1.15 ± 0.12	1.36 ± 0.28	1.68 ± 0.48	1.9 ± 0.44	2.04 ± 0.64	2.54 ± 1.1
P62158 (UniProt P0DP23)	0.715 ± 0.11	0.763 ± 0.14	0.991 ± 0.17	1.12 ± 0.19	1.09 ± 0.21	1.15 ± 0.24	0.939 ± 0.14	1.14 ± 0.11
EXOSC7 (UniProt Q15024)	1.09 ± 0.084	1.01 ± 0.071	1.06 ± 0.086	1.11 ± 0.12	1.26 ± 0.13	1.17 ± 0.12	1.22 ± 0.077	1.18 ± 0.061
UniProt Q7Z3B4|Q7Z3B4-3	1.02 ± 0.051	1 ± 0.021	1 ± 0.038	1.01 ± 0.032	1.06 ± 0.062	1.07 ± 0.065	1.12 ± 0.055	1.18 ± 0.092
YRDC (UniProt Q86U90)	0.989 ± 0.041	0.952 ± 0.022	0.949 ± 0.027	0.943 ± 0.015	0.946 ± 0.041	0.899 ± 0.026	0.871 ± 0.07	0.916 ± 0.055
UniProt Q7Z2T5	1.05 ± 0.05	1.09 ± 0.014	1.08 ± 0.035	1.21 ± 0.059	1.32 ± 0.072	1.42 ± 0.08	1.44 ± 0.059	1.57 ± 0.024
MLKL (UniProt Q8NB16)	0.98 ± 0.044	0.962 ± 0.052	0.896 ± 0.062	0.908 ± 0.035	0.873 ± 0.047	0.874 ± 0.032	0.868 ± 0.045	0.837 ± 0.024
UniProt P84090	1.06 ± 0.1	1.02 ± 0.06	1.26 ± 0.18	1.34 ± 0.11	1.42 ± 0.16	1.54 ± 0.1	1.65 ± 0.14	1.95 ± 0.38
CCDC25 (UniProt Q86WR0)	0.954 ± 0.079	0.939 ± 0.057	0.892 ± 0.051	0.842 ± 0.071	0.855 ± 0.1	0.842 ± 0.084	0.876 ± 0.059	0.863 ± 0.068
TWF2 (UniProt Q6IBS0)	1.02 ± 0.035	1.09 ± 0.049	1.02 ± 0.017	1.02 ± 0.055	1.03 ± 0.08	1.01 ± 0.013	0.95 ± 0.032	0.951 ± 0.012
CHMP7 (UniProt Q8WUX9)	0.945 ± 0.058	0.935 ± 0.087	0.973 ± 0.085	0.92 ± 0.11	0.884 ± 0.074	0.9 ± 0.045	0.912 ± 0.1	0.889 ± 0.084
UniProt Q86W42|Q86W42-2	1.21 ± 0.14	1.35 ± 0.28	1.46 ± 0.27	1.87 ± 0.52	2.27 ± 0.61	2.29 ± 0.68	2.26 ± 0.54	2.31 ± 0.65
